The values below come from PMC7819943, “Rice protein-binding microarrays: a tool to detect cis-acting elements near promoter regions in rice”.

Whole data set: some 35,000 sequences, median “fluorescence intensity (a.u.)” near 10,000, cut for the highest 2% near 52,000. This is one part of a sample in which the highest values are shown more often than they occur.

The target of the experiment is T1, OsWOX13 (Oryza sativa, UniProt Q5QMM3 1-267).
T1 sequence: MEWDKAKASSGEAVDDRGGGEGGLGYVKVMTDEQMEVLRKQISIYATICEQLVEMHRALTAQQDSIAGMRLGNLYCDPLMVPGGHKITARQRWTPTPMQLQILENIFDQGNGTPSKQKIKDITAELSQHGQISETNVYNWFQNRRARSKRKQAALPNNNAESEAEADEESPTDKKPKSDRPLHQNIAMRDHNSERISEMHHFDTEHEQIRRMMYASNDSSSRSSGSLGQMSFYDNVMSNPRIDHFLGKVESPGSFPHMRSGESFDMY
As to the kind of experiment: protein-binding microarray (RPBM); PBS, 2% BSA, 51.3 ng/ul salmon testes DNA, 50 uM zinc acetate, 200 nM TF, 25 C, 1 h; high values mean tight binding. The note with it: protein: recombinant; tags: N-terminal polyhistidine and DsRed monomer fusion (pET32a); label: CyDye5-dUTP incorporated in the synthesized complementary strand; 3' TTTTT single-stranded linker to array surface; dsDNA, one strand shown. A digest of the protocol: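 The binding signal is fluorescence intensity per feature, in arbitrary units, read on an Axon 4000B scanner. Polyhistidine- and DsRed-tagged transcription factors (N-terminal fusions) from E. coli BL21-CodonPlus were purified on Ni–NTA and applied at 200 nM for 1 h at 25 °C to a double-stranded, BSA-blocked custom Agilent array in buffer with 50 µM zinc acetate.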
With “AGGGTTAAATTGTCAAAATTTGTGCGACACAAACACACTCCGGAGTCACCTAGTGCAG”, the binding signal is 10900 fluorescence intensity (a.u.).
“TTTAACACAAATGAGAACTTGATCGATTCCTCGTATTGTTCGGAGTCACCTAGTGCAG”: the binding signal is 3850 fluorescence intensity (a.u.).
Turning to “CTTAATTACTATTCCCTCCGTCATACAATATAAGAGATTTCGGAGTCACCTAGTGCAG”, the binding signal was 22500 fluorescence intensity (a.u.).
With “CACCATTATTGCCAATTATCCTTGCTTGCGTGGTAGAGTACGGAGTCACCTAGTGCAG”, the binding signal was 26200 fluorescence intensity (a.u.).
Consider “ATTCGTAACCACTTAATTACCCATTTATCCCCTTCTGATTCGGAGTCACCTAGTGCAG”, for which the binding signal was 10600 fluorescence intensity (a.u.).
As to “TTTGACAAATTTGACAACTCCTCTAGCTCCCACTGCTACTCGGAGTCACCTAGTGCAG”, the binding signal is 38200 fluorescence intensity (a.u.).
On to “CTGAAATGATTTTCATTTGATTCAAATGGGCCTAAGAATTCGGAGTCACCTAGTGCAG”, for which the binding signal was 17200 fluorescence intensity (a.u.).
Take “CTAGACATATATATTTATCTAGATTCATTAACATCCATATCGGAGTCACCTAGTGCAG”: the binding signal is 5320 fluorescence intensity (a.u.).
In the case of “GATAATTGACAAGATTGAACCATATGTGATGTATTATTTCCGGAGTCACCTAGTGCAG”, the binding signal is 53200 fluorescence intensity (a.u.).
As for “GAGTGGTAAATAATTAATTATTACATATTTGTATAAATCGCGGAGTCACCTAGTGCAG”, the binding signal is 22800 fluorescence intensity (a.u.).
Turning to “TATACAATTATTTAAACAAAATTACCACTTTGCTACAACTCGGAGTCACCTAGTGCAG”, the binding signal is 8450 fluorescence intensity (a.u.).
For “ATTAATTAAAATCGCGCCCAATTAATCATTTAATCCATCCCGGAGTCACCTAGTGCAG”, the binding signal is 40700 fluorescence intensity (a.u.).
For “TTTTAAATTTAAAATAATTAAAACTCAATTAATAATTTGTCGGAGTCACCTAGTGCAG”, the binding signal was 31300 fluorescence intensity (a.u.).
Consider “TATGATTGGCATGGCCTGAATGGATGGATGAATTTTGGATCGGAGTCACCTAGTGCAG”, for which the binding signal was 58500 fluorescence intensity (a.u.).
For “AATCAATCAATTAGTTAGAGATCAAGTTATTAGTGTCCAACGGAGTCACCTAGTGCAG”, the binding signal is 31100 fluorescence intensity (a.u.).
For “ATAAAATTAAAGTAAATGTGATACAAACGTGGCATGTTTGCGGAGTCACCTAGTGCAG”, the binding signal is 8490 fluorescence intensity (a.u.).
In the case of “TTTGTTATAATTGATATTTAATTAATCATATGGTAATTACCGGAGTCACCTAGTGCAG” it was 27800 fluorescence intensity (a.u.); in that of “CCGTGATTAGCCATAAGTGCTACAGTAACCCACATGTGCTCGGAGTCACCTAGTGCAG”, 57900 fluorescence intensity (a.u.).
In the case of “ATGGCTGGGTTGATTGATATGGAGTACAAACTAAGTGTAGCGGAGTCACCTAGTGCAG” it was 25000 fluorescence intensity (a.u.); in that of “TTAATTGATCACATATTAATGGGCAACGCTGTTTTCCATGCGGAGTCACCTAGTGCAG”, 63600 fluorescence intensity (a.u.); in that of “ATATTTAATTATTATTTTAATAAAACTAATTTGGTAATGTCGGAGTCACCTAGTGCAG”, 25700 fluorescence intensity (a.u.).
Consider “GTTAATTAATTATATTATAATAATTCTCTCAATTTGTCGCCGGAGTCACCTAGTGCAG”, for which the binding signal is 65500 fluorescence intensity (a.u.).
With “GAATATTAAACTTCCAAAACAGGTCCAAAGCTATGTTCTTCGGAGTCACCTAGTGCAG”, the binding signal was 57500 fluorescence intensity (a.u.).
Take “CCACGCCAATTAGCATCCCACGTTTCGCCTTTGATTGTGGCGGAGTCACCTAGTGCAG”: the binding signal is 10600 fluorescence intensity (a.u.).
In the case of “AGACAATGATAGTGATAATTAACAAATTCAGTTTAAGATCCGGAGTCACCTAGTGCAG” it was 19700 fluorescence intensity (a.u.); in that of “TCTAGATTTGATCATTTTGACCTCTTGCTCCGTTAGATCTCGGAGTCACCTAGTGCAG”, 9940 fluorescence intensity (a.u.).
As to “ATATATATAATTAGGATTGTTATATGCATAGGTTTGCATTCGGAGTCACCTAGTGCAG”, the binding signal is 18400 fluorescence intensity (a.u.).
With “GCTTGATTGCCACACAAATTTTGACAATACGACCCTTTACCGGAGTCACCTAGTGCAG”, the binding signal was 42900 fluorescence intensity (a.u.).
For the sequence “AATGATTGAAGGATATCCATTTGAATGATGGTATGCTTTACGGAGTCACCTAGTGCAG”, the binding signal was 43000 fluorescence intensity (a.u.).
To “TTTATAATTAGTATCAAAACATCCGATATGATAGTTACTTCGGAGTCACCTAGTGCAG” belongs 17100 fluorescence intensity (a.u.).
For “ATCATAATGTGTATGCATGATTAGAGGGCGCAAATTTGTACGGAGTCACCTAGTGCAG”, the binding signal was 14600 fluorescence intensity (a.u.).
As for “CTGTACTGATTGTTCACGGGTCGTTTCCGCACTATGGAACCGGAGTCACCTAGTGCAG”, the binding signal is 27900 fluorescence intensity (a.u.).
In the case of “CTCCCAATATAATTATTTTCTATTTTCACAAACTCAGATACGGAGTCACCTAGTGCAG” it was 5940 fluorescence intensity (a.u.); in that of “GTACATGAATTTTGATTAATTGCTAATTTTACATATGGATCGGAGTCACCTAGTGCAG”, 26000 fluorescence intensity (a.u.); in that of “ACCCTCATCTCTTCTCCTGATTGAATTGTCTTCCTCAACCCGGAGTCACCTAGTGCAG”, 30400 fluorescence intensity (a.u.).
To “TCTTCTGATTGCTTTCACACAAGATCCAGCAAAATTAATTCGGAGTCACCTAGTGCAG” belongs 16900 fluorescence intensity (a.u.); to “ATATTGATTAGGCTCTCGGCTCTCTATTTAACCAACTGAACGGAGTCACCTAGTGCAG”, 34300 fluorescence intensity (a.u.); to “CAAACTAGATTTGTTGCTAAATTGAATTGTTATGTCATTACGGAGTCACCTAGTGCAG”, 22800 fluorescence intensity (a.u.).
On to “TACCCATCTTCCATTGACAGACAATTGGGCCCCACTCCGCCGGAGTCACCTAGTGCAG”, for which the binding signal is 7450 fluorescence intensity (a.u.).
To “ATGTGATTATTTCGTCCTGCTGTAAACTTGGTGCAAGTGACGGAGTCACCTAGTGCAG” belongs 18600 fluorescence intensity (a.u.); to “GCAATCTTTCATTATCATAATTGGTCGTAGCTTTAATTACCGGAGTCACCTAGTGCAG”, 8430 fluorescence intensity (a.u.); to “ACACAATTATGTCAAGTTCAATTCTCAAGTTTGAATTGGGCGGAGTCACCTAGTGCAG”, 5050 fluorescence intensity (a.u.).
As for “ATTAGTTGGATTGATTCAAACAAAGAGGTGATAATAATTGCGGAGTCACCTAGTGCAG”, the binding signal was 11900 fluorescence intensity (a.u.).
To “CATGATTAATTAAATATTAACGATCATAAATTTGAAAATTCGGAGTCACCTAGTGCAG” belongs 29300 fluorescence intensity (a.u.).
Turning to “ATCAGCTGATTACCTCACTGCATCCGTATGATTCGACTTTCGGAGTCACCTAGTGCAG”, the binding signal is 7310 fluorescence intensity (a.u.).
To “AAACAGACAAACTACACTAATTGTGATGACTCTGGATTTTCGGAGTCACCTAGTGCAG” belongs 8340 fluorescence intensity (a.u.); to “AGTGATTAATTCATTCCAAAAGACAGTAGCGACATCTATTCGGAGTCACCTAGTGCAG”, 20300 fluorescence intensity (a.u.); to “ATTTTAATTTTAATTATTAATACTCCATTAGCATTTAGTTCGGAGTCACCTAGTGCAG”, 18200 fluorescence intensity (a.u.).
Take “TTTGATTGTGGTTATTGCACTGAAATTTTACAGATATTGTCGGAGTCACCTAGTGCAG”: the binding signal is 31800 fluorescence intensity (a.u.).
As for “TTTTGATTGACAGCGGAAATTACTCGATATTGTTCTTCAACGGAGTCACCTAGTGCAG”, the binding signal was 64300 fluorescence intensity (a.u.).
For “AAATTCCGAATTTGATTCTTAATTAAGGCGAGCTATTCACCGGAGTCACCTAGTGCAG”, the binding signal was 3490 fluorescence intensity (a.u.).
“TTTCAAGAGATTAATTAATTTTCTCAACTTTGCAAGGGCACGGAGTCACCTAGTGCAG”: the binding signal was 16000 fluorescence intensity (a.u.).
In the case of “TCTGATTGCTGTTAGTTGTTGATGAGATGGAGATGGAGATCGGAGTCACCTAGTGCAG” it was 39900 fluorescence intensity (a.u.); in that of “TTCCGATTGAGGAATGTTATTCACACAAGCGCAGGAGATGCGGAGTCACCTAGTGCAG”, 4130 fluorescence intensity (a.u.).
